Bioassay records from PubChem BioAssay.
USP7 inh: blocks human USP7 ubiquitin-rhodamine cleavage. Q93009. hit rate 0.3% among 47,000. inhibition, % at 20 µM. purified USP7, Ub-rhodamine cleavage fluorescence. AID 1645854
UCHL1 block: blocks human UCHL1 ubiquitin-rhodamine cleavage; P09936; hit rate 0.2% among 47,000; inhibition, % at 20 µM; purified UCHL1, Ub-rhodamine cleavage fluorescence
USP8 block: human USP8 deubiquitinase inhibition; P40818; purified USP8, Ub-rhodamine cleavage fluorescence, 30 min; inhibition, % at 20 µM; hit rate 4.2% among 47,000; AID 1645853
USP10 block: human USP10 deubiquitinase inhibition; Q14694; purified USP10, Ub-rhodamine fluorescence, 60 min; inhibition, % at 20 µM; hit rate 1.1% among 47,000
Target sequence (Q14694 whole entry, looked up): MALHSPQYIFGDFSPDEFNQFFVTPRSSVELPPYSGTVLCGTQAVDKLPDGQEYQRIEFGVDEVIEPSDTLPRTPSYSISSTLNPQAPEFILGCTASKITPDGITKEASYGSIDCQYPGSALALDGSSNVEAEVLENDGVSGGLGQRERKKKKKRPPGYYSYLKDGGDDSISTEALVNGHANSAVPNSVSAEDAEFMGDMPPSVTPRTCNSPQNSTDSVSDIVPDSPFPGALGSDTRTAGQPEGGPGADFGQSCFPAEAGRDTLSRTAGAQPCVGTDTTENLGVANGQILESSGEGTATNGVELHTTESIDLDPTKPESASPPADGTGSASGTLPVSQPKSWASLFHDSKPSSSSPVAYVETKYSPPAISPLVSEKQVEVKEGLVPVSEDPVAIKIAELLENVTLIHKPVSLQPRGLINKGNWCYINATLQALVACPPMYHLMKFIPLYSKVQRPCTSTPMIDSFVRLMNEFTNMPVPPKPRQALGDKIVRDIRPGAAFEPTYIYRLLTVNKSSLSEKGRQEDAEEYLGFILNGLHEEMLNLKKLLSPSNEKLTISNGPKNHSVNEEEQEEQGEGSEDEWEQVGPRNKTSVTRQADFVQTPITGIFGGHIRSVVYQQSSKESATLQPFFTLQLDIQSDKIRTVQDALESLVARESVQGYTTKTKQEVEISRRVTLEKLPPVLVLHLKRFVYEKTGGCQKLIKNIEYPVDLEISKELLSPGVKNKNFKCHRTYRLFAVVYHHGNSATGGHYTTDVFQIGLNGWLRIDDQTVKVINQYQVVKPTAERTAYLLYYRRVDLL
Large screens that a line does not name were inactive. Rows were chosen to be rich in hits. Some 5% of all compounds tested hit in one or more screens of this group. Cut-off read from the data, not from the text of the source: active = inhibition above about 30%; inactive = the rest.

CCOC(=O)c1sc(NC(=O)c2cc(-c3ccc(OC)cc3)nc3ccccc23)nc1C	none
CC(Oc1ccc(F)cc1)C(=O)Nc1ccc2nsnc2c1 (centres undefined)	USP8 block 83.5
CCc1ccc(NC(=O)C(C)OC(=O)/C=C/c2ccc(S(=O)(=O)Nc3cccc(S(N)(=O)=O)c3)cc2)cc1 (centres undefined)	USP10 block 33
CCOc1ccccc1NC(=O)Nc1ccccc1OCc1cc(=O)n2cccc(C)c2n1	none
NS(=O)(=O)c1cccc(NS(=O)(=O)c2ccc(/C=C/C(=O)OCC(=O)c3ccc(Br)cc3)cc2)c1	USP10 block 41
O=c1ccc(-c2nnc3c4ccccc4c(Cc4ccccc4)nn23)n[nH]1	USP8 block 59.3
CCN1CCN(C(=O)CN2CCC3(CCC2=O)NC(=O)c2ccccc2N3)CC1 (centres undefined)	none
O=c1[nH]c(C2CCN(S(=O)(=O)c3ccc(S(=O)(=O)NC4CC4)cc3)CC2)nc2c1nnn2Cc1c(Cl)cccc1Cl	USP8 block 31.7, USP10 block 30.5
CCOc1ccc(C(=O)CCC(=O)Nc2cccc(S(=O)(=O)Nc3cccc(Cl)c3)c2)cc1	USP10 block 33.4
COc1c2n(c3ccccc13)[C@@]1(O)C(=O)N(C)C(=O)[C@@]1(O)c1c-2n(C)c2ccc(Cl)cc12	none
COc1ccccc1NC(=O)Cn1cc(C(=O)c2ccc(C)cc2)c(=O)c2cc(C)ccc21	none
Cc1ccc(Cl)cc1NC(=O)Cn1c(=O)n(CCC(=O)NCc2ccco2)c(=O)c2ccccc21	USP8 block 64, USP10 block 56
COc1ccc(Nc2ncc(C(=O)Nc3ccc(Oc4ccccc4)cc3)c3ccccc23)cc1	none
O=C(Nc1ccc2c(c1)OCCO2)Nc1nnc(CC(=O)N2CCCCC2)s1	none
COC(=O)c1cc2c(ccn2C)n1Cc1ccc(F)cc1	USP8 block 52.0
O=C(CCn1c(=O)c2ccccc2n(Cc2ccc([N+](=O)[O-])cc2)c1=O)NCc1ccco1	none
Nc1c(-c2nc(-c3ccc4c(c3)OCO4)cs2)nnn1-c1ccccc1	USP8 block 33.6
O=S(=O)(NCc1csc2ccc(Cl)cc12)c1cccc2cccnc12	USP8 block 38.4
CN1CC(=O)N(C2CCCNC2)Cc2c(NC3CCCCCC3)ncnc21 (centres undefined)	none
COc1ccc(CN2CCC3(CC2)OCCc2cnc(C)nc23)c(F)c1	none
CCOC(=O)c1cc2c(ccn2C)n1CC(=O)N(Cc1ccc(OC)cc1)c1ccc(F)cc1	none
Cc1ccc(C)c(Cn2nnc3c(=O)[nH]c(C4CCN(S(=O)(=O)c5cccc6ccccc56)CC4)nc32)c1	none
O=C(CCn1c(=O)c2ccccc2n(Cc2ccc(F)cc2Cl)c1=O)NCc1ccco1	USP8 block 48, USP10 block 40
O=c1[nH]c(C2CCN(S(=O)(=O)c3ccc(S(=O)(=O)NC4CCCCC4)cc3)CC2)nc2c1nnn2Cc1ccc(F)cc1	USP8 block 36.1, USP10 block 36.0
O=S(=O)(NCC1CCCN(C2CSCCSC2)C1)c1cccc2cccnc12 (centres undefined)	none
CCOc1ccc(NC(=O)Cn2c(=O)n(CCC(=O)NCc3ccco3)c(=O)c3ccccc32)cc1	USP8 block 45, USP10 block 45
Fc1ccc(NCc2nc3ccccc3n2Cc2ccccc2)cc1	none
Cc1ccc(C)c(NC(=O)COc2coc(CN3CCc4ccccc4C3)cc2=O)c1	none
COc1ccc(-c2cnnn2-c2ccc(NC(=O)c3c(F)cccc3F)cc2)cc1OC	none
Cc1cc(C(=O)COc2ncnc3sccc23)c(C)n1-c1ccc2c(c1)OCO2	none
O=S1(=O)NCC2(CCN(c3ncc(F)cn3)CC2)COc2ccccc21	none
COc1ccc([N+](=O)[O-])cc1NC(=O)C(C)OC(=O)CSc1ccc2ccccc2c1 (centres undefined)	none
Cc1ccc(S(=O)(=O)Nc2ccc(O)c(S(=O)(=O)c3ccc(C)cc3)c2)cc1	USP8 block 33.0
C[C@H](Cc1cc2c(cc1O)OCO2)[C@@H](C)Cc1cc2c(cc1O)OCO2	USP8 block 64.4, USP10 block 84.0
CN1c2ccccc2C(=O)CS1(=O)=O	none
CCOc1cc(C#N)ccc1Oc1ncnc2sccc12	none
COc1ccc(C(=O)CSc2ccc3nnc(CCNC(=O)c4ccc(OC)cc4)n3n2)cc1	none
COc1cccc(N2Cc3ccccc3OCC2=O)c1	none
O=C(C1CN(C(=O)c2cnc3ccccc3n2)c2ccccc2O1)N1CCOCC1 (centres undefined)	USP8 block 69.8
N#Cc1c2n(c(=O)n(CCOc3ccccc3F)c1=O)CCC2	USP8 block 33.1
c1ccc(-c2cc(-c3nnc4c5ccccc5cnn34)[nH]n2)cc1	none
Cc1ccnn1-c1nc(-c2ccc(F)cc2)cc(C(F)(F)F)n1	none
COC(=O)c1cc2c(ccn2C)n1CC(=O)N(C1CCCCC1)C1CCCCC1	USP8 block 49.1
Cc1cc(C(=O)COC(=O)c2ccc[nH]c2=O)c(C)n1-c1ccc2c(c1)OCO2	USP8 block 30.4
COC(=O)c1cc2c(ccn2C)n1CC(=O)N1CCN(Cc2ccccc2)CC1	USP8 block 32.2
COc1ccc(C(=O)COC(=O)/C=C/c2ccc(S(=O)(=O)Nc3cccc(S(N)(=O)=O)c3)cc2)cc1	none
CNC(=O)c1c2n(c3ncccc13)CCN(S(=O)(=O)c1ccc(-c3ccccc3)cc1)C2	USP10 block 34
Cc1ccc(S(=O)(=O)N2CCN(C(=O)CN3CCc4ccccc43)CC2)c(C)c1	none
COc1ccc(NC(=O)c2c(O)cn(-c3ccccc3)c2O)cc1	none
CSc1ccc(C(=O)Nc2nc(-c3ccncc3)cs2)cc1	USP8 block 43.8
Cc1noc(C)c1CC(=O)N1CCCCC1c1cc(C)n2nccc2n1 (centres undefined)	none
Cc1ccc2[nH]c3c(=O)n(Cc4cccnc4)cnc3c2c1	none (no result: USP7 inh)
COc1cc(Cl)ccc1Nc1ncc(C(=O)Nc2cc(OC)c(OC)c(OC)c2)c2ccccc12	USP8 block 33.2
COc1cc(OC)cc(N2C(=O)N(CC(=O)c3ccc(Br)cc3)c3ccccc3S2(=O)=O)c1	USP7 inh 45.6, USP8 block 33.4, USP10 block 81.2
O=C(Nc1ccc2c(c1)OCCO2)Nc1ccccc1OCc1cc(=O)n2ccccc2n1	none
COc1ccc(NC(=O)Cn2cc(C(=O)c3ccc(C)cc3)c(=O)c3ccccc32)cc1	USP8 block 48.7, USP10 block 37.9
COc1cc(C(=O)N(Cc2cccc3ccccc23)c2ccccn2)cc(OC)c1OC	none
O=C(Cn1cc(C(=O)c2ccc(F)cc2)c(=O)c2ccccc21)Nc1ccc2c(c1)OCO2	USP8 block 70.6, USP10 block 46.6
CCc1nc2sc(C(c3cccc(OC)c3)N3CCN(C)CC3)c(O)n2n1 (centres undefined)	none
Cc1cccc(C)c1N1CC(O)c2ccccc2S1(=O)=O (centres undefined)	none
Cc1cccc(NC(=O)Nc2ccccc2OCc2cc(=O)n3cccc(C)c3n2)c1	USP8 block 36.2
O=c1cc(CNc2ccc(Br)cc2)nc2nc(-c3ccccc3)[nH]n12	USP8 block 45.3
NC1=CC(=O)C(Nc2ccccc2O)=CC1=O	USP8 block 36.3
Cc1cccc(NC(=O)c2cc3ccccc3c(=O)s2)c1	USP8 block 32.8
COc1cc2c(cc1OC)C(COc1ccccc1OC)N(C(=O)c1ccc3ccccc3c1)CC2 (centres undefined)	USP8 block 87.7
